# Inconclusive results are not listed. Unmarked numbers belong to inactive results. Calls of active or inactive are those of the source. Calls come from the whole dose curve; as a rule, active = well fitted activation curve with a large enough effect; inconclusive = small, poorly fitted or top-dose-only effect; inactive = flat fitted curve, though single readings scatter.
# Assay: qHTS assay to identify small molecule phospholipidosis (PLD) inducers (AID 1259344)
# Settings: HepG2 phospholipidosis, LipidTOX Red imaging, 24 h; series mostly up to 38.3 µM; PLD induction: at the top concentration
# Method in brief: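 HepG2 cells, 900/well, treated with compound plus LipidTOX Red for 24 h at 37 C; amiodarone positive and DMSO negative controls. Fixed with paraformaldehyde/Hoechst, then high-content imaging scored LipidTOX pit count and integrated intensity per well and per cell.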
# % is set by controls: 0 for no effect and ±100 for the full control effect.
SMILES,PLD induction [%],Potency
C[C@H](O)CN(C)C,-0.434,
CCN1\C(=C/C=C/C=C/c2sc3ccccc3[n+]2CC)Sc2ccccc21,,inactive
CC[C@H]1OC(=O)C[C@@H](O)[C@H](C)[C@@H](O[C@@H]2O[C@H](C)[C@@H](O)[C@H](N(C)C)[C@H]2O)[C@@H](CCN2C[C@H](C)C[C@H](C)C2)C[C@@H](C)C(=O)/C=C/C(C)=C/[C@@H]1CO[C@@H]1O[C@H](C)[C@@H](O)[C@@H](OC)[C@H]1OC,0.424,
C[C@@H]1O[C@@H]1P(=O)(O)O,0.45,
C/C=C/C1=C(C(=O)O)N2C(=O)[C@@H](NC(=O)[C@H](N)c3ccc(O)cc3)[C@H]2SC1,-0.389,
COc1ccc(/C=C/C(=O)O)cc1,2.97,
CO/N=C(\C(=O)N[C@@H]1C(=O)N2C(C(=O)O)=C(COC(C)=O)CS[C@H]12)c1csc(N)n1 (stereo in doubt),-0.456,
CC[C@H]1OC(=O)C[C@@H](O)[C@H](C)[C@@H](O[C@@H]2O[C@H](C)[C@@H](O[C@H]3C[C@@](C)(O)[C@@H](O)[C@H](C)O3)[C@H](N(C)C)[C@H]2O)[C@@H](CC=O)C[C@@H](C)C(=O)/C=C/C(C)=C/[C@@H]1CO[C@@H]1O[C@H](C)[C@@H](O)[C@@H](OC)[C@H]1OC,,inactive
C1CCc2nnnn2CC1,-0.258,
O=C1[O][Bi][O]c2ccccc21,-0.561,
N[C@@H](Cc1ccc(O)c(O)c1)C(=O)O,8.4,
NC(=S)NS(=O)(=O)c1ccc(N)cc1,-0.138,
O=C(O)/C=C/C(O)c1ccc(Cl)cc1 (centres undefined),-0.396,
NCCO/C=C/[C@H](N)C(=O)O,1.88,

# Source: PubChem BioAssay (Tox21)
